NS1 inh = inhibitors of influenza NS1 protein function | 270,000 tested, 0.4% active | Potency, µM (highest dose often 46.1 µM), without a hit: top-dose activity, positive = more growth; calls by dose curve; further: potency means the concentration at half of the fitted maximal effect; actives are rising curves; nearly all actives have a fitted effect of over 50% in size
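In this qHTS, NS1 from influenza A is expressed in budding yeast, where it slows growth. Cells are switched from glucose to 2% galactose medium (pH 6.0, -URA), treated with compound, and growth recovery is read at OD600.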
Cycloheximide cs = counter-screen for Shiga toxin inhibitors: cycloheximide protein synthesis inhibition; AID 2314; max response, %; cell reporter, cycloheximide protein synthesis inhibition counterscreen; 300,000 tested, 12% active; in the data active means max response mostly above about 13%, no sharp cut-off; inactive means mostly below about 14%; further: read at 38.3 µM for the half of the compounds with a filed dose; 0% is about no effect
AmpC detergent = AmpC beta-lactamase inhibition with detergent present; AmpC hydrolysis of nitrocefin, absorbance 480 nm, 0.01% Triton; Potency, µM (highest dose often 114 µM), without a hit: at the highest dose activity change, negative = inhibition, most hits filed as inhibitors; 370,000 tested, 0.041% active; AID 485294;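 further: potency means the concentration at half of the fitted maximal effect; 0% = no-compound wells and -100% = no-enzyme wells; nearly all actives have a fitted effect of over 25% in size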
Target sequence (P00811 whole entry, looked up): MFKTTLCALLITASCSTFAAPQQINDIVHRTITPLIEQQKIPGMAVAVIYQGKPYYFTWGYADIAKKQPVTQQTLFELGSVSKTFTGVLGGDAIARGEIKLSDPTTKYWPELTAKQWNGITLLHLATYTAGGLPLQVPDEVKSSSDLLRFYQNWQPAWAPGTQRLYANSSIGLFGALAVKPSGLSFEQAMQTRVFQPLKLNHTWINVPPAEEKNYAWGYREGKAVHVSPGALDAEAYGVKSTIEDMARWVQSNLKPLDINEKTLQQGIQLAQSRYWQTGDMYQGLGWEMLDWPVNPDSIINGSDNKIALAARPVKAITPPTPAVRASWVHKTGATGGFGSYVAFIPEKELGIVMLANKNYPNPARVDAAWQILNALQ
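AmpC (5.3 nM in the dispensed reagent) in 20 mM phosphate pH 7.0 with 0.01% (detergent screen) or 0.0001% Triton X-100 was preincubated with compounds for 15 min at room temperature. Nitrocefin was then added from an 800 uM solution, and hydrolysis was followed at 480 nm.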
Shiga toxin inh = inhibitors of Shiga toxin in Vero cells; inhibition, % at 38.7 µM; Vero cells, Shiga toxin protein synthesis inhibition reporter; 290,000 tested, 9.2% active; in the data active means inhibition mostly above about 28%, no sharp cut-off; inactive means mostly below about 43%; further: 0% is about no effect
AmpC inh no detg = AmpC beta-lactamase inhibition without detergent. P00811. AmpC nitrocefin hydrolysis, absorbance 480 nm, 0.0001% Triton. Potency, µM (series often up to 57.1 µM), for inactives: at the top dose activity change, negative = inhibition, most hits filed as inhibitors. 330,000 tested, 0.52% active. AID 485341;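 further: potency means the concentration at half of the fitted maximal effect; plate controls were no compound for no effect and no enzyme for full effect; nearly all actives have a fitted effect of over 20% in size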
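20 mM phosphate pH 7.0 + 0.01% (detergent screen) or 0.0001% Triton X-100; 5.3 nM AmpC reagent; cpd preinc 15 min RT; nitrocefin (800 uM stock) to start; A480 q20 s × 4 min; Activity was normalised to no-enzyme and no-compound control wells.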
An asterisk follows results filed as active; i = inactive; ? = inconclusive; nt = no result shown; + = active, no number; [ ] = remark or other dose. This is one part of a sample in which hits are shown more often than they occur. Unless noted, the call rests on the fitted dose curve; in most records, active means well fitted curve in the direction sought with a large enough effect; inconclusive means small, poorly fitted or top-dose-only effect, or another doubt; inactive means no such curve, though single readings can be large; an effect the other way counts as inactive or inconclusive.

SMILES	NS1 inh	Cycloheximide cs	AmpC detergent	Shiga toxin inh	AmpC inh no detg
CC(=O)c1ccc(N2CCCC2)c(F)c1	-7.7%	17.2*	?	81.4*	-10.0%
CC(=O)N1CCN(c2ccc(Nc3ncnc4c3oc3ccccc34)cc2)CC1	?	42.8*	-9.5%	128.4	103.7%
COc1ccc(N(CC(=O)N2CCN(c3ccc(F)cc3)CC2)S(=O)(=O)c2c(C)noc2C)cc1	-7.0%	-1.2	1.3%	0.1	127.5%
CCCS(=O)(=O)NCc1cn2c(C)csc2n1	?	32.2*	?	49.4*	-2.6%
CCc1ccccc1NC(=O)C(C)n1nc(-c2ccc(C)c(C)c2)ccc1=O (stereo not given)	nt	nt	2.1%	nt	nt
O=[N+]([O-])c1ccc(N2CCN(c3ccccn3)CC2)c(Cl)c1	-10.3%	22.4	-12.9%	58.7*	-16.6%
CN(C)S(=O)(=O)Oc1cccc(C(=O)Nc2ccc(Cl)cc2)c1	-8.3%	44.7*	-0.1%	152.8*	-23.6%
CCC(C)c1ccc2oc(-c3ccc(NC(=O)Cn4cnc5c(=O)n(C)c(=O)n(C)c54)cc3)nc2c1 (stereo not given)	6.0%	57.6*	-11.6%	154.4*	-12.3%
COc1ccc(C=O)cc1COc1ccc2c(c1)OCO2	nt	nt	-1.2%	nt	-22.4%
CCCOc1ccc(C2NC(=S)NC(C)=C2C(=O)c2ccccc2)cc1OC (stereo not given)	9.5%	-2.3	-10.2%	-11.6	?
COc1ccc(Cn2c(/C=C/c3ccccc3)nc3ccccc32)cc1	-95.6%	64.8*	-13.6%	82.2*	-16.0%
Cc1ccc(-c2nc3ncccc3o2)cc1NC(=O)COc1ccc(C(C)C)cc1	nt	nt	-8.6%	nt	nt
CCCOc1ccc(C(=O)Nc2ccc(N3CCN(C(C)=O)CC3)cc2)cc1	0.4%	4.4	-16.5%	52.2	0.2%
CC(=C/c1ccc(C(C)C)cc1)/C=N/NC(=O)CSc1ccccn1	-19.7%	71.3*	-8.6%	156.9*	-30.2%
CSc1nc2ccccc2cc1/C=C(\C#N)c1cccc(C)c1	-1.2%	-2.3	-7.0%	-6.5	-16.0%
S=C(Nc1ccc(Cl)cc1)c1nc2ccccc2s1	5.5%	33.9*	-4.2%	35.0	-16.1%
O=C(O)/C=C/C(=O)Nc1ccccc1C(=O)OCC(=O)c1ccc2c(c1)OCCO2	nt	24.9*	-10.8%	74.6*	-25.2%
O=C(COc1ccccc1)N=C1SC2CS(=O)(=O)CC2N1Cc1ccccc1 (stereo not given)	2.6%	3.4	-1.5%	-5.3	-0.2%
CN(CCc1cnn(C)c1)C(=O)CCc1nnc(CCCc2ccccc2)o1	-2.2%	17.2*	4.2%	35.6*	26.1%
CCCn1c(SCc2nc3ccccc3s2)n[nH]c1=O	nt	52.6*	?	90.0*	-6.9%
O=C(Cc1ccccc1)N/N=C/c1ccc(OCC(=O)Nc2ccccc2)cc1	-1.0%	9.0	-1.8%	30.2	?
O=C(CCNc1cccc(F)c1)c1cc2ccccc2o1	nt	43.8*	5.7%	36.0	-7.9%
O=C(O)C/C(=C\c1cccc(NC(=O)c2ccccc2Cl)c1)c1nc2ccccc2s1	-79.8%	26.5*	-3.4%	52.4*	15.8µM*
Cc1nn(C)c(C)c1CNC(=O)Nc1ccc(Cl)cc1	nt	72.6*	2.2%	145.2*	-10.9%
CCc1ccc(NC(=O)C2CCCN(c3nn4cc(-c5ccc(OC)cc5)nc4s3)C2)cc1 (stereo not given)	nt	nt	23.7%	nt	nt
SMILES	NS1 inh	Cycloheximide cs	AmpC detergent	Shiga toxin inh	AmpC inh no detg
Cc1nc2ccccc2c(=O)n1/N=C/c1ccc(O)cc1O	-0.4%	-1.7	-7.6%	15.8	-34.4%
COc1cc2c(=O)c(S(=O)(=O)c3ccccc3)cn(CC(=O)Nc3ccccc3C)c2cc1OC	nt	nt	2.2%	nt	nt
COc1ccc(CNC(=O)C2CCN(S(=O)(=O)c3c(C)noc3/C=C/c3ccccc3F)CC2)cc1	nt	nt	0.2%	nt	nt
c1ccc2c(CN3CCCCC3)c[nH]c2c1	2.2%	3.5	6.5%	-3.6	-19.4%
COc1ccc(NC(=O)c2cc3ccccc3cc2OC)cc1	-55.9%	29.3*	-5.3%	68.8	57.4%
O=C(Nc1ccccc1F)NC1CCCCCCC1	-42.3%	57.3*	7.4%	98.1*	-30.2%
COC(=O)N/N=C/c1cc(N=Nc2ccccc2Cl)ccc1O	1.3%	15.2	-1.5%	21.8	-11.7%
NC(N)=NC(=S)Nc1ccc(Cl)cc1	-3.9%	34.2*	-7.9%	38.8*	-25.3%
CC(C)(C)c1ccc(NC(=O)c2c(F)cccc2Cl)cc1	-0.9%	31.2*	-2.5%	55.2*	-21.4%
Cc1cc(Cl)c2oc(C(=O)N(C)C3CCOC3)c(C)c2c1 (stereo not given)	-13.5%	35.9*	-10.7%	54.5*	105.1%
CCCC[C@]12Cc3cc(OC)c(OC)cc3C(O1)c1c(cc(-c3ccccc3)oc1=O)O2	18.0%	-1.2	-6.8%[22.9 µM]	i	-15.4%[11.4 µM]
N=c1n(CC(=O)c2ccc(Br)cc2)c2ccccc2n1Cc1ccccc1	nt	nt	-1.5%	nt	-26.2%
Brc1csc(/C=N/Nc2nc3ccccc3s2)c1	-7.7%	37.7*	-6.1%	91.9*	-38.1%
Cc1ccc(C(=O)CSc2nnc(-c3ccccc3)n2-c2ccccc2)o1	-5.8%	-3.8	0.8%	-2.1	-14.2%
O=C(CN1C(=O)C2C3C=CC(C3)C2C1=O)NCCc1ccccc1 (stereo not given)	-4.5%	14.6*	-3.5%	10.5	7.6%
O=C(Cc1cccs1)NCc1cccc(Br)c1	1.2%	28.8*	3.5%	66.3*	-16.0%
CCN(CCn1cccn1)C(=O)c1cc(COc2ccccc2SC)on1	-12.1%	64.7*	1.1%	94.0*	46.2%
CCOC(=O)C(CC)n1cnc2c(nnn2-c2cccc(OC)c2)c1=O (stereo not given)	-2.7%	17.0*	9.1%	17.6	9.3%
NC1=NC(=O)/C(=C/c2cn(Cc3ccccc3)c3ccccc23)S1	?	23.8*	9.2%	62.4*	-37.3%
N=C1/C(=C/c2ccc(-c3cccc(C(=O)O)c3)o2)C(=O)N=C2SC(CC(=O)N3CCOCC3)=NN12	9.8%	24.8*	-1.3%	10.9	-6.1%
CCc1ccccc1NC(=O)c1nn(-c2ccc(C)cc2)c(=O)c2c1c1ccccc1n2C	nt	nt	6.5%	nt	nt
Cc1cc(-c2ccccc2)n2nc(-c3cccc(Br)c3)cc2n1	nt	nt	8.9%	nt	nt
CC(/C=N/NC(=O)c1cccs1)=C\c1ccco1	nt	58.5*	-3.5%	128.1*	-36.0%
Cc1cccc(NC(=O)c2sc(Cl)nc2-c2ccccc2)c1	?	-2.2	1.9%	-20.6	-29.3%
COc1ccc(C(=O)Nc2cccc(C(C)=O)c2)cc1OC	-10.6%	30.2*	-9.5%	44.6	-19.7%
SMILES	NS1 inh	Cycloheximide cs	AmpC detergent	Shiga toxin inh	AmpC inh no detg
O=C(Cn1cnc([N+](=O)[O-])n1)NCCO	2.4%	-0.5	4.8%	14.3	-15.4%
Fc1ccc(/C=N/NC(=S)Nc2ccc(Cl)cc2)cc1F	19.2%	21.9*	-7.5%	19.7	-45.0%
CCC(C(=O)Nc1ccc(C(C)=O)cc1)n1cnc2nc3c(cc2c1=O)CCCC3 (stereo not given)	nt	nt	15.4%	nt	nt
Cc1ccccc1C(=O)Nc1nnc(-c2ccco2)s1	-1.1%	38.1*	-0.1%	69.1*	-19.8%
Cc1onc(-c2c(F)cccc2Cl)c1C(=O)N[C@@H]1C(=O)N2C(C(=O)O)C(C)(C)S[C@H]12 (stereo not given in full)	nt	nt	2.51µM*	nt	nt
CC1CCCCN1S(=O)(=O)c1cc2c3c(c1)CC(=O)N3CCC2 (stereo not given)	nt	nt	-1.7%	nt	nt
